Bioassay records: PubChem, several laboratories
NOD2-RIPK2 inh – inhibitors of human NOD2-RIPK2 interaction; O43353; CHO BLA complementation NOD2-RIPK2, CCF4 ratio; inhibition, % at 4.98 µM; actives 0.38% (n = 360,000); AID 624267; in the data active = inhibition above about 21%;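 also: 0% = vehicle only and 100% = reference blocker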
Target sequence (O43353 whole entry, looked up): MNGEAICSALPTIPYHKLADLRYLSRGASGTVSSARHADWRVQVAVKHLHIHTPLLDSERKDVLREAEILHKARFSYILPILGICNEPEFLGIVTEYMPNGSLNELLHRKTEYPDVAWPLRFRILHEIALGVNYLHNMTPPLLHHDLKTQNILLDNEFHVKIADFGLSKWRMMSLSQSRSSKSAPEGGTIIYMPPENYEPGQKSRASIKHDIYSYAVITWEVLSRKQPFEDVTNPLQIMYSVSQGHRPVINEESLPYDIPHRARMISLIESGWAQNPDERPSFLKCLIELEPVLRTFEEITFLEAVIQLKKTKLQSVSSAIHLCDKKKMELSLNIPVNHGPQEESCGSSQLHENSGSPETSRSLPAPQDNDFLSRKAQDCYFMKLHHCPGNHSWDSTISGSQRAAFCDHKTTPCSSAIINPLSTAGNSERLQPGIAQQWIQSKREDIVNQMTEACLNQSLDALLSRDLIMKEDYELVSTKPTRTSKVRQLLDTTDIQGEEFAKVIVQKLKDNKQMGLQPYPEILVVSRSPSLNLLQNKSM
Exocytosis inh – blocks lytic granule exocytosis. TALL-104 LAMP-1 surface exposure, flow cytometry; cells stimulated with thapsigargin and PMA. inhibition, % at 10 µM. actives 0.66% (n = 360,000). AID 651702;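 active = inhibition above about 55%, limit read from the data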
TLR4 MyD88 comp – inhibitors of human TLR4-MyD88 binding. O00206+Q99836. HeLa CL3-4 TLR4/MyD88 BLA complementation, FRET ratio. inhibition, % at 8.4 µM. actives 0.18% (n = 200,000). AID 861; in the data active = inhibition above about 25%;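 also: 0% = vehicle and 100% = reference inhibitor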
PRMT1 FP inh – blocks human protein arginine methyltransferase 1. actives 1.3% (n = 370,000). Q99873. inhibition, % at 2.79 µM. recombinant PRMT1, activity-based probe fluorescence polarization;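 active = inhibition above about 21% made by adding two undisclosed values, limit read from the data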
TLR9-MyD88 block – inhibitors of human TLR9-MyD88 binding | Q9NR96+Q99836 | CHO BLA complementation TLR9-MyD88, CCF4 FRET ratio | inhibition, % at 4.98 µM | actives 0.21% (n = 340,000) | AID 504734;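 active = inhibition above the mean over all tested compounds plus 3 SD, cut at about 21% in these data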;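 also: 0% = DMSO only wells and 100% = clavulanate BLA inhibitor control wells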
ABHD5-PLIN5 inh – blocks binding of human ABHD5 to perilipin-5. Q00G26+Q8WTS1. Split G. princeps luciferase complementation, luminescence, 4 h. inhibition, % at 4 µM. actives 0.78% (n = 360,000);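 active = inhibition above the mean inhibition across every tested compound plus 3 SD, cut at about 22% in these data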;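 also: 0% = DMSO only wells and the 100% control is not disclosed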
ABHD5-PLIN5 conf – confirmation of human ABHD5-PLIN5 interaction inhibitors. shares compounds with ABHD5-PLIN5 inh. biochemical ABHD5-PLIN5 interaction, luminescence. inhibition, % at 4 µM. actives 67% (n = 2,200). AID 651612; in the data active = inhibition above about 23%;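 also: 0% = DMSO vehicle wells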
HNF4 counter – counter-screen for ABHD5-PLIN5 inhibitors: HNF4 split-luciferase; shares compounds with ABHD5-PLIN5 inh; HNF4 dimerization, luminescence, biochemical; inhibition, % at 4 µM; actives 77% (n = 2,200);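 active = mean inhibition across replicate wells exceeding the computed hit threshold, cut at about 13% in these data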;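 also: light from luciferase halves that rejoin when HNF4 fusion proteins dimerize; 0% = DMSO only wells and the 100% control is not given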
* marks the source's active call; other numbers are inactive results; . = not tested or not shown. Rows were chosen to be rich in hits. Some 2.6% of all compounds tested hit in one or more screens of this group.

SMILES	NOD2-RIPK2 inh	Exocytosis inh	TLR4 MyD88 comp	PRMT1 FP inh	TLR9-MyD88 block	ABHD5-PLIN5 inh	ABHD5-PLIN5 conf	HNF4 counter
O=C(CN1CCOCC1)N/N=C/c1ccc(-c2cccc(Cl)c2Cl)o1	1	0	.	9	4	1	.	.
CC1=NN(c2ccccc2)C(=O)/C1=C\C=C1/N(C)c2ccccc2C1(C)C	1	0	1	-2	3	26*	21	23*
Cc1ccc2c(c1)c(C1=c3ccccc3=NC1=O)c(O)n2C	12	6	.	16	12	33*	88*	108*
CC(=O)c1cc(-c2cccc(CO)c2)c(=O)n2c1CCC2	.	.	.	2	.	.	.	.
CCC1C/C(=C\c2cccnc2)C(=O)/C(=C/c2cccnc2)C1 (configuration not stated)	11	-2	-13	0	8	91*	102*	100*
CC1=NOC(=O)/C1=C\c1ccc(-c2cc(Cl)ccc2Cl)o1	3	74*	5	1	7	39*	85*	86*
O=C(C=Cc1cccc(O)c1)c1ccccc1O	3	-6	.	12	-4	45*	93*	75*
O=C1C=CC(O)C2(CO)OC12 (configuration not stated)	9	0	.	5	0	67*	91*	91*
Cc1cc(SCNC(=O)c2ccccc2)nc(C(C)C)n1	8	-4	-1	11	-14	-4	.	.
Cc1ccc(/C=C/C(=O)N2CCc3ccccc32)o1	1	38	-12	21	-2	24*	16	50*
COc1ccc(/C=C/C(=O)c2ccncc2)c2ccccc12	1	2	2	2	3	56*	84*	79*
CC1=C(C)CS(=O)N(S(=O)(=O)c2ccccc2)C1 (configuration not stated)	3	3	-1	20	7	58*	72*	101*
CSCCC(=O)N1C(C)CCCC1C(=O)O (configuration not stated)	-8	-2	-9	0	8	-2	.	.
O=C1COc2ccc(C(=O)/C=C/c3ccccc3)cc2N1	11	-3	10	1	3	47*	77*	62*
COc1ccc(CNC(=O)CSCc2cccc(Cl)c2)cc1	-6	-3	-6	2	-6	68*	-2	0
O=C(NCC1COc2ccccc2O1)c1ccc(NC(=O)c2cccc(F)c2)cc1 (configuration not stated)	.	.	.	-2	.	.	.	.
Cc1ccc(-c2nc3sc(C(N)=O)c(N)c3c3c2CCCC3)cc1	1	48	9	17	-2	-6	.	.
COc1ccc(-c2nc(CN3CCC(C(=O)NCC4CCCO4)CC3)c(C)o2)cc1OC (configuration not stated)	-4	-4	.	3	-4	3	.	.
CC1=CC(C)(C)Nc2ccc(OC(=O)CCN3C(=O)c4ccccc4C3=O)cc21	17	54	2	2	2	75*	86*	90*
CCCCOCC1CN(CCCC)S(=O)(=O)c2c(Oc3ccc(C)cc3)cccc2O1 (configuration not stated)	.	.	.	-3	.	.	.	.
CCC(CC)C(=O)N(C)c1c(C)nc2c(OCc3ccc(Cl)cc3)cccn12	-13	0	.	0	.	-4	.	.
O=C(/C=C/c1ccccc1)COC(=O)c1ccccc1	3	4	.	8	0	59*	80*	92*
O=C1CC(c2ccccc2)CC(=O)C1CS(=O)(=O)c1ccccc1 (configuration not stated)	-7	2	-10	20	0	34*	48*	105*
COc1ccc(NC(=S)N2CCN(Cc3ccco3)CC2)c(OC)c1	6	-4	-6	2	-3	23*	3	14*
CN(CC(O)COc1ccccc1F)C1CCCCC1 (configuration not stated)	0	-2	10	-3	-4	-4	.	.
SMILES	NOD2-RIPK2 inh	Exocytosis inh	TLR4 MyD88 comp	PRMT1 FP inh	TLR9-MyD88 block	ABHD5-PLIN5 inh	ABHD5-PLIN5 conf	HNF4 counter
COc1ccc(Cl)cc1NC(=O)CC1S/C(=N/N=C2CCCCCC2)NC1=O (configuration not stated)	-4	-1	.	2	3	5	.	.
COc1ccc(N2C(=O)CC(Sc3nccc(C)n3)C2=O)c(OC)c1 (configuration not stated)	3	6	.	6	-4	-4	.	.
O=C1OC(/C(=C\Nc2ccc(F)cc2F)[N+](=O)[O-])c2ccccc21 (configuration not stated)	-4	0	1	12	5	54*	25*	61*
CCOC(=O)/C(=C\Nc1cccc(OCc2ccccc2)c1)NC(=O)c1ccccc1	.	.	.	-2	.	.	.	.
CC(OC(=O)c1ccc2ccccc2c1)C(=O)N(C)Cc1ccccc1 (configuration not stated)	-5	-4	.	0	-3	5	.	.
Nc1[nH]c(C(=O)c2ccccc2)c(-c2cccc(C(F)(F)F)c2)c1C(=O)c1c[nH]c2ccccc12	.	.	.	-4	.	.	.	.
CC(Sc1ccc(Cl)cc1)C(=O)Nc1ccc2c(c1)OCO2 (configuration not stated)	-8	-2	-1	-2	-22	-4	.	.
CN(C)c1nc(N)c2nccnc2n1	-5	-8	.	-2	5	2	.	.
CCOC(=O)C1=C(C)NC2=C(C(=O)C(C(=O)OCC)C(c3ccco3)C2)C1c1ccccn1 (configuration not stated)	-7	0	-8	0	1	42*	3	17*
C#CCOCCOCCOCCNc1nc(N2CCN(C(=O)CCCCCCCCCCNC(=O)[C@H]([C@@H](C)CC)n3cc(CCCCCN)nn3)CC2)nc(N2CCN(C(=O)CCCCCCCCCCNC(=O)[C@H](CCCCN)n3cc(CCCC(=O)O)nn3)CC2)n1	17	-2	.	.	2	39*	10	-3
COc1cccc(NC(=O)COc2coc(CN3CCN(c4ccccc4)CC3)cc2=O)c1	5	3	.	4	-7	25*	7	1
Nc1c(Cl)cc(C2=NCCn3nc4cc([N+](=O)[O-])ccc4c32)cc1Cl	11	24	.	-2	-8	3	.	.
C=CCN1C(=O)c2n[nH]c(COC)c2C1c1ccc(Br)cc1 (configuration not stated)	.	.	.	-5	.	.	.	.
COc1ccc(/C=C/C(=O)c2c(O)ccc3c(C)cc(=O)oc23)cc1	0	-2	3	2	3	47*	65*	55*
O=C1/C(=C\c2ccco2)CCC/C1=C\c1ccco1	0	-1	1	22*	-1	49*	56*	82*
COc1cccc(/C=C/C(=O)c2cccc([N+](=O)[O-])c2)c1OC	2	2	13	6	1	85*	101*	97*
CCN1C(=O)N(C(C)=O)[C@H]2C[C@H](C(=O)N3CCCC3)[C@H](C)[C@H](c3ccccc3)C[C@H]21	.	.	.	1	.	.	.	.
